Compounds with a hit are over-represented: about 3.4% of the library has one in this group of screens.
ADAM17 inh = inhibitors of human ADAM17; P78536; recombinant ADAM17, EDANS/DABCYL FRET peptide cleavage; inhibition, % at 6.95 µM; 0.83% of 370,000 active; AID 720648;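 active = inhibition above the mean of compounds lying between control limits plus 3 SD, set per campaign, cut at about 8.5% in these data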;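 note: 0% = DMSO-only wells as the low control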
HGIII-sPLA2 inh = Inhibits HGIII-sPLA2 liposome hydrolysis, primary screen; QFRET BODIPY PC-A2 liposome hydrolysis, fluorescence; inhibition, % at 12.2 µM; 0.56% of 370,000 active; Q9NZ20;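 active = inhibition above mean plus 3 SD of compounds lying within the high and low control bounds, cut at about 19% in these data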;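 note: 0% = median of test compound wells and 100% = no enzyme DMSO wells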
Target sequence (Q9NZ20 whole entry, looked up): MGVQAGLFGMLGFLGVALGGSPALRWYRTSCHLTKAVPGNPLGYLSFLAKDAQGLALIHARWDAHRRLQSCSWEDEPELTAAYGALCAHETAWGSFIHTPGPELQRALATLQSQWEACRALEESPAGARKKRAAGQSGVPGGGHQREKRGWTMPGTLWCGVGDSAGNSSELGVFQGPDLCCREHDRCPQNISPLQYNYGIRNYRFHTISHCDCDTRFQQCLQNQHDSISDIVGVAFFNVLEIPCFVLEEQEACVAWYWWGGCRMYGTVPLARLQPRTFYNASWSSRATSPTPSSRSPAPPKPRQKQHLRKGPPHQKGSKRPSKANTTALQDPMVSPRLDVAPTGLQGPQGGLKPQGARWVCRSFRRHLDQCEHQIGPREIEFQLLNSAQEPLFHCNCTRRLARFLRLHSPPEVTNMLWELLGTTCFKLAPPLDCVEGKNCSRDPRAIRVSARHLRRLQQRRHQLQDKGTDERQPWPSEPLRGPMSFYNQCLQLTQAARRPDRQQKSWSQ
NRP1-CendR mod = NRP-1/CendR interaction modulation. AID 602438. FAM-RPARPAR peptide binding to NRP-1, fluorescence polarization. inhibition, % at 25 µM. O14786. 0.85% of 360,000 active;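 active = inhibition or corrected inhibition above about 18%, plus a signal ratio from 0.5 to 1.5, limit read from the data, passing the limit was not always enough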
ADAM10 inh = inhibitors of human ADAM10. O14672. recombinant ADAM10, EDANS/DABCYL FRET peptide cleavage, 3 h. inhibition, % at 7 µM. 0.62% of 370,000 active;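 active = inhibition above a per-campaign cutoff equal to the mean of compounds falling between control-based bounds plus 3 SD, cut at about 20% in these data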;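 note: 0% = DMSO wells while the 100% control is not disclosed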
proKLK7 act = activators of human kallikrein-7 zymogen. P49862. purified proKLK7, EDANS-DABCYL substrate fluorescence; 100% is mature enzyme control, 0% vehicle. activation, % at 7 µM. 0.9% of 370,000 active. AID 652039;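 active = activation above the mean of all tested compounds plus 3 SD, computed per campaign excluding outliers beyond control limits, cut at about 13% in these data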
* = called active by the depositor; x = no result given.

SMILES | ADAM17 inh | HGIII-sPLA2 inh | NRP1-CendR mod | ADAM10 inh | proKLK7 act
Oc1ccc(Cl)cc1CNCc1ccc(Cl)cc1 | -2 | 1 | 4 | 1 | 0
O=C(CSC1CN(C(c2ccccc2)c2ccccc2)C1)N/N=C/c1ccccc1 | -4 | -14 | 41* | 9 | 0
O=S(=O)(c1ccccc1Br)N(Cc1cn(CC2CCCCC2)nn1)C1CC1 | -1 | -5 | x | -2 | 0
COc1ccc(NC(=O)CCSc2ccc(C)cc2)cc1 | 3 | -5 | -1 | 9 | 0
Cc1ccsc1C(=O)OCC(=O)Nc1c(C)n(C)n(-c2ccccc2)c1=O | -5 | 8 | 5 | -7 | -1
CCC(C)NC(=O)CSc1nnc(-c2ccc(OC)c(OC)c2)c(-c2ccc(OC)c(OC)c2)n1 (stereo unspecified) | -1 | 1 | 7 | 2 | 0
CCCCn1c(SC(C)C(=O)c2ccc(OC)cc2)nc2cc(S(N)(=O)=O)ccc21 (stereo unspecified) | 20* | -32 | 3 | 26* | 0
C=CCCC1CN(Cc2ccc(OC)cc2)S(=O)(=O)c2c(Oc3cc(C)c(C)c(C)c3)cccc2O1 (stereo unspecified) | 1 | -2 | x | 4 | 0
CCCN1CCN(CCCNC(=S)Nc2ccc3nc(N4CCN(CC)CC4)cc(C)c3c2)CC1 | -32 | 0 | 5 | -87 | 5
COC(=O)COc1ccc(S(=O)(=O)N2CCN(c3ccc(OC)cc3)CC2)cc1 | 2 | -2 | 24* | 0 | 0
CC(C)N1CCc2c(sc(NC(=O)CCS(=O)(=O)c3ccccc3)c2C(N)=O)C1 | -21 | 2 | 25* | -51 | -1
CN(C)c1ccc(C=NNc2nc3c([nH]2)c(=O)n(C)c(=O)n3C)cc1 | -13 | 7 | -1 | -40 | -2
CC1(c2nnc(-c3ccccc3)o2)CC(c2ccc(F)cc2)=NO1 (stereo unspecified) | 1 | -4 | 10 | 6 | 0
CCOC(=O)C1=NOC(C(=O)Nc2cc(C)cc(C)c2)(C(=O)C2CC2)C1 (stereo unspecified) | 0 | -3 | x | 0 | 0
CCOc1ccc(-c2c(C(=O)N/N=C/c3sccc3C)nnn2-c2nonc2N)cc1 | 4 | -8 | 24* | 12 | -1
COc1ccc(CCN(Cc2cccs2)S(=O)(=O)c2ccc(S(=O)(=O)N3CCCCCC3)cc2)cc1OC | -1 | 3 | -5 | 3 | 0
COc1ccc(/C=C2\CCCC3C2=NN(C(=O)COC(=O)CNC(=O)c2ccccc2)C3c2ccc(OC)cc2)cc1 (stereo unspecified) | 4 | -15 | -8 | 21* | 0
CCOC(=O)Cc1ccc(NS(=O)(=O)c2ccc(SC)cc2)cc1 | 4 | -25 | 25* | 4 | 0
CCN(C(=O)[C@@H](C)[C@@H](O)c1ccc2ccccc2c1)c1ccccc1 | -5 | -1 | x | -4 | 0
Cc1ccc(C(=O)NCC(=O)Nc2ccccc2C)o1 | 2 | 1 | 23* | -7 | 0
CC1(C)OC(=O)C2=C(C[C@@H](CCOCc3ccccc3)O[C@H]2c2ccc(F)cc2)O1 | -4 | 3 | 1 | -5 | 0
CC1(C)CC(=O)C2=C(C1)N(CCN1CCOCC1)C1=C(C(=O)CC(C)(C)C1)C2c1ccc(Cl)cc1 | -65 | 15 | 2 | -232 | -5
CCOc1cc(C2C(C#N)=C(N)Oc3n[nH]c(-c4ccncc4)c32)cc([N+](=O)[O-])c1O (stereo unspecified) | -1 | 2 | 32* | -5 | 1
C[C@H]1COc2c3ccccc3nn21 | 0 | 6 | x | 0 | 0
Cc1cccc(N=NC(=S)NNc2cccc(C)c2)c1 | 3 | 27* | 17 | -3 | -1
SMILES | ADAM17 inh | HGIII-sPLA2 inh | NRP1-CendR mod | ADAM10 inh | proKLK7 act
O=C(Nc1cccc(Cl)c1)OC1CCC12CCC(c1ccccc1)CC2 (stereo unspecified) | 4 | -6 | x | 11 | 1
Cc1ccnc(NC(=O)CCC(=O)N(CC(=O)NC2CCCCC2)Cc2ccccc2)c1 | 0 | 2 | 31* | 3 | -1
COc1cccc(/C(C)=N/NS(=O)(=O)c2ccc(Cl)cc2)c1 | -5 | 3 | -4 | -5 | 0
Cc1ccc2cc(CN(c3ccccc3C)S(=O)(=O)c3ccccc3)c(=O)[nH]c2c1 | -9 | 5 | 25* | 1 | 0
C[C@H]1CN([C@@H](C)CO)C(=O)c2cc(NC(=O)Nc3cccc4ccccc34)ccc2O[C@@H]1CN(C)Cc1ccc(-c2ccccc2)cc1 | -12 | -15 | 25* | -44 | -4
Cc1ccccc1/C=C/c1nc2ccccc2c(=O)n1CCc1ccccc1 | 0 | 0 | 40* | -1 | 0
CCN1CCCCC(NC(=O)c2ccc(F)c(F)c2)C1=O (stereo unspecified) | 1 | 4 | x | 3 | 0
CCOc1ccc(C(=O)NC2CCN(C(=S)NCc3ccco3)CC2)cc1 | -2 | 6 | 26* | -2 | 0
CSc1ccccc1C(=O)N1CCN(c2cccc(Cl)c2)CC1 | 1 | -9 | 45* | 2 | 0
CCN(CC)C(=O)c1ccc(C(CCOC(=O)Oc2ccccc2)c2ccc(OC)cc2)cc1 (stereo unspecified) | 2 | -26 | x | 8 | 1
CCOC(=O)[C@H]1[C@H]2COc3ccc(OC)cc3[C@@H]2N2C(=O)CN(Cc3ccco3)C(=O)[C@@]12C | -2 | -6 | 22* | 2 | 1
O=C(CSc1nnc(-c2ccco2)n1Cc1ccco1)c1ccc([N+](=O)[O-])cc1 | 2 | -38 | x | 9 | 1
COCCN1C(=O)N(c2cccc(OC)c2)C(=O)C1CC(=O)Nc1ccc(OC)cc1 (stereo unspecified) | -1 | 2 | 15 | 10 | 0
Cc1ccc(S(=O)(=O)NCCC(c2ccccc2)c2ccco2)cc1 (stereo unspecified) | 2 | -25 | 8 | 6 | 0
Cc1ccc(CN2CCS(=O)(=O)CC2)cc1 | -1 | 8 | 27* | -3 | 0
CCCN1CCCCC(NC(=O)c2ccc3ccccc3c2)C1=O (stereo unspecified) | -3 | -5 | x | -2 | 0
COc1ccc(Cl)cc1Cn1c(C)c(C(=O)NCc2ccccc2C(F)(F)F)sc1=O | -2 | 3 | -19 | 7 | 1
O=C(c1cc(Br)cc(Br)c1)N1CCC(Oc2cccnc2)CC1 | -3 | -3 | x | -5 | 0
CC#CCN(Cc1ccco1)C(=O)C1CCC(=O)N(Cc2ccccc2F)C1 (stereo unspecified) | 0 | 4 | 23* | 1 | 0
O=C(NNC(=O)C1CCN(c2ncccn2)CC1)c1ccc(F)cc1 | -11 | 5 | 42* | -27 | 1
COC(CNC(=O)[C@H](Cc1ccccc1)NC1(C(=O)NC2CCCCC2)CCC1)OC | -3 | 1 | x | -4 | x
Cc1cccc(NC(=O)c2ccc(OCc3c(C)noc3C)cc2)c1 | 1 | -2 | 29* | 0 | 0
O=C(NCCC(=O)N1CCCC(C(F)(F)F)C1)c1ccc(Br)cc1 (stereo unspecified) | -1 | -1 | 28* | 3 | -1
CCC(=O)Nc1nc(CC(=O)Nc2ccccc2OC)cs1 | -5 | 5 | -1 | 8 | 0
Oc1ccc(CNc2ccc(C(F)(F)F)cc2F)c2cccnc12 | -5 | 9 | x | 5 | x

Screening results as filed in PubChem BioAssay.
